Laboratory results taken from the supplement of paper PMC4022240.
± gives the standard deviation.

T1: HaloTag-ATRX ADD domain (163-292)
T1 chain: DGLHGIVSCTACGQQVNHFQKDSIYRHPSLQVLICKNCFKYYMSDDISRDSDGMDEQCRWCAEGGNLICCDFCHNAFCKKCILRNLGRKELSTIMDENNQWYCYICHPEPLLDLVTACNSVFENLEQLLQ


Experiments:
Assay in all cases: peptide microarray binding signal (635 nm), min-max normalized on array (fraction of array maximum); higher = stronger binding
[1] = biological target: T1, HaloTag-ATRX ADD domain (163-292)
How it was run: (§1)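 Within each library, mean intensities of triplicate spots were min-max scaled to give the binding signal. The spots were histone 13-mer peptide–cellulose conjugates on nitrocellulose with a Cy3 tracer, blocked overnight at 4°C. They were then probed for 1 h at 4°C using biotin-labelled HaloTag reader fusions (10 nM to 1 μM) with streptavidin-Alexa Fluor 647 or rabbit histone antibodies (1:10,000 to 1:2,000) with anti-rabbit Alexa 647, and scanned at 635 nm for signal and 532 nm for misprints on an Axon GenePix 4000B.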

[2] = biological target: HaloTag-ING2 PHD (mouse Ing2 200-280)
How it was run: as §1

[3] = biological target: anti-H3K4me3 antibody ab8580
How it was run: as §1

[4] = biological target: anti-H3K9me3 antibody ab8898
How it was run: as §1

[5] = peptide region: Unmod H1 variant, binder concentration: 50 nM
[6] = peptide region: Unmod H1 variant, binder concentration: 500 nM
[7] = peptide region: Unmod H1 variant, binder concentration: 10 nM
[8] = peptide region: Unmod H1 variant, binder concentration: 100 nM
[9] = peptide region: Unmod H1 variant, binder concentration: 1:2,000 dilution
[10] = peptide region: Unmod H1 variant, binder concentration: 1:10,000 dilution
[11] = peptide region: Unmod H2A variant, binder concentration: 1:2,000 dilution
[12] = peptide region: Unmod H2A variant, binder concentration: 1:10,000 dilution

Binder	peptide microarray binding signal [1, 5]	peptide microarray binding signal [1, 6]	peptide microarray binding signal [2, 7]	peptide microarray binding signal [2, 8]	peptide microarray binding signal [3, 9]	peptide microarray binding signal [3, 10]	peptide microarray binding signal [4, 9]	peptide microarray binding signal [4, 10]	peptide microarray binding signal ([1]; peptide region: Unmod H2A variant, binder concentration: 50 nM)	peptide microarray binding signal ([1]; peptide region: Unmod H2A variant, binder concentration: 500 nM)	peptide microarray binding signal ([2]; peptide region: Unmod H2A variant, binder concentration: 10 nM)	peptide microarray binding signal ([2]; peptide region: Unmod H2A variant, binder concentration: 100 nM)	peptide microarray binding signal [3, 11]	peptide microarray binding signal [3, 12]	peptide microarray binding signal [4, 11]	peptide microarray binding signal [4, 12]
KAASGEAKPKAKK [Unmod H1 variant K A A S G E A K P K A K K]	0.0252 ± 0.0022	0.0245 ± 0.0017	0.007579 ± 5.8e-05	0.0113 ± 0.0012	0.000831 ± 4.9e-05	0.00171 ± 4.3e-05	0.000483 ± 1.7e-05	0.001211 ± 1.2e-05	–	–	–	–	–	–	–	–
AKAVKPKAAKPKT [Unmod H1 variant A K A V K P K A A K P K T]	0.0116 ± 0.00013	0.00791 ± 0.00033	0.00304 ± 8.9e-05	0.00765 ± 0.00045	0.000774 ± 2.8e-05	0.00137 ± 1.3e-05	0.000453 ± 1.3e-05	0.000865 ± 9e-06	–	–	–	–	–	–	–	–
AKKPAGAAKKPKK [Unmod H1 variant A K K P A G A A K K P K K]	0.00931 ± 0.00023	0.00786 ± 0.00022	0.003103 ± 3e-05	0.00765 ± 0.00058	0.0006041 ± 5.8e-06	0.00217 ± 0.0002	0.000423 ± 8.2e-06	0.00104 ± 1.1e-05	–	–	–	–	–	–	–	–
KAAKPKKAAAKKK [Unmod H1 variant K A A K P K K A A A K K K]	0.00972 ± 0.0014	0.00767 ± 0.00046	0.0034 ± 6.6e-05	0.00673 ± 0.00083	0.0007173 ± 6.6e-06	0.00143	0.000619 ± 2.4e-05	0.00156 ± 6.6e-05	–	–	–	–	–	–	–	–
KKAPKSPAKAKAV [Unmod H1 variant K K A P K S P A K A K A V]	0.00658 ± 0.0021	0.00976 ± 0.00041	0.00412 ± 0.0002	0.00978 ± 0.00048	0.000793 ± 4.5e-05	0.00154 ± 3.9e-05	0.000347 ± 9.2e-06	0.00115 ± 2e-05	–	–	–	–	–	–	–	–
QGGKARAKSKSRS [Unmod H2A variant Q G G K A R A K S K S R S]	–	–	–	–	–	–	–	–	0.0112 ± 0.00043	0.0328 ± 0.0016	0.00824 ± 9.4e-05	0.0201 ± 0.0027	0.00194 ± 0.00036	0.00143 ± 2.4e-05	0.000574 ± 1.1e-05	0.000807 ± 1.5e-05
EKNNSRIKLGLKS [Unmod H1 variant E K N N S R I K L G L K S]	0.0196 ± 0.00022	0.0155 ± 0.00098	0.00585 ± 0.0006	0.0201 ± 0.0018	0.00196 ± 0.00038	0.00137 ± 4.9e-05	0.000317 ± 5.6e-06	0.00098	–	–	–	–	–	–	–	–
KAKKAGAAKAKKP [Unmod H1 variant K A K K A G A A K A K K P]	0.01282 ± 3.1e-05	0.0114 ± 0.00065	0.00424 ± 5.8e-05	0.00935 ± 0.00021	0.000906 ± 2.4e-05	0.00148 ± 2.9e-05	0.000423 ± 8.2e-06	0.00075 ± 7.9e-06	–	–	–	–	–	–	–	–
ALAAAGYDVEKNN [Unmod H1 variant A L A A A G Y D V E K N N]	0.021 ± 0.00023	0.0215 ± 0.001	0.00991 ± 0.00043	0.0252 ± 0.0029	0.0067 ± 0.0027	0.00702 ± 0.00034	0.00281 ± 0.0003	0.00357 ± 0.00017	–	–	–	–	–	–	–	–
PKKAKAAKPKKAP [Unmod H1 variant P K K A K A A K P K K A P]	0.009 ± 0.00089	0.01 ± 0.00062	0.00424 ± 0.00016	0.00751 ± 0.00063	0.0006985 ± 6.5e-06	0.00171 ± 3.3e-05	0.000589 ± 9.4e-06	0.00773 ± 0.0051	–	–	–	–	–	–	–	–
